This is an account of results in PubChem BioAssay.

Results filed as inconclusive are left out. Calls of active or inactive are those of the source.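 Rule for the calls, unless noted: active = response below a set limit, under 55% cells CD8-positive and vesicle-bound, and CD8 cells' 90th-percentile brightness under 279; inactive = the rest.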

Assay [1] can be described thus: yeast TOR pathway RPL19A-GFP modulators, primary screen, cell-based, S. cerevisiae, multiplex flow cytometry (AID 1862; in the data active = percent of DMSO control GFP below about 86%;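 note: lower values mimic rapamycin by blocking the RPL19A rise seen in DMSO cells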). Conditions: S. cerevisiae RPL19A-GFP strain, flow cytometry fluorescence, 3 h; at 10 µM; stronger effect = lower value. (In general: A flow cytometer gives signals particle by particle.)
Assay [2] can be described thus: modulators of MEP2-GFP levels in yeast, primary screen, S. cerevisiae, multiplex flow cytometry (AID 1867;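 active = GFP response, as percent of the DMSO control, above the screen-wide mean plus 3 SD, about 139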;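 note: median GFP channel fluorescence of barcode-gated MEP2-GFP cells measured by flow cytometry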). As to conditions: S. cerevisiae MEP2-GFP strain, 3 h, at 10 µM, stronger effect = higher value, 100% means same as DMSO wells.
Assay [3] can be described thus: modulators of CIT2-GFP expression in yeast, primary screen, S. cerevisiae, GFP fusion, multiplex flow cytometry (AID 1870;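 active = percent response above a set limit, the screen-wide mean plus 3 SD, cut at about 130% in these data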;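 note: barcoded CIT2-GFP strain pooled with four other GFP strains with rapamycin as positive control; median GFP fluorescence per well over plate mean of DMSO wells so 100% = DMSO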). As to conditions: 3 h, at 10 µM, stronger effect = higher value.
Assay [4] is described as follows: modulators of LAP4-GFP expression in yeast, primary screen, S. cerevisiae, multiplex flow cytometry (AID 1873;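 active = GFP signal, as percent of the solvent control, above the screen mean plus 3 SD, about 149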). Conditions: 3 h, at 10 µM, stronger effect = higher value.
A short description of assay [5]: modulators of AGP1-GFP expression in yeast TOR pathway, primary screen, cell-based, multiplex flow cytometry, S. cerevisiae (AID 1887;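 active = GFP signal above the screen-wide mean plus 3 SD, that is over about 124.5% of the solvent control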;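 note: AGP1-GFP fusion strain of S. cerevisiae within a five-strain barcoded multiplex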). As to conditions: 3 h, at 10 µM, stronger effect = higher value.
The nature of assay [6]: inhibitors of CD8+ T cell-vesicle binding, pilot screen, LFA-1/ICAM-1 modulator project, MLPCN validation set, flow cytometry (AID 2523).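 For vesicle binding response: mean PE anti-B7-1 fluorescence of CD8+ cells relative to row control; 100% = QL9-loaded vesicles with DMSO vehicle in the same plate row.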 As to conditions: 2C mouse CD8+ T cells, at 7 µM, stronger effect = lower value; double positive events: measured here: CD8+/vesicle+ event percentage.
Assay [7] has as its target Integrin beta-1 (Homo sapiens) + Integrin alpha-4 (Homo sapiens) (UniProt P13612+P05556). Put plainly: inhibition of HUTS-21 binding to VLA-4, pilot screen, VLA-4 allosteric modulator project, U937 cells, HUTS-21 mAb, flow cytometry, validation set (AID 2674;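 active = inhibition above 50%, about 3 SD of the validation set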;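 note: antibody binding induced by the VLA-4 ligand LDV present at three times its Kd; 0% = LDV ligand with antibody and no compound and 100% = antibody without LDV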). As to conditions: HUTS-21 LIBS mAb binding, at 6.7 µM, stronger effect = higher value, binding induced by LDV ligand.
Assay [8] in a line: superoxide lowering in aged yeast cells, pilot screen, validation compound set (AID 2706;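 active = superoxide response below 65% of plate, a cut near 3 SD across the whole screen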;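 note: yeast exposed to compound for one week at 30 degrees C before staining; 100% = mean of all compound wells on the same plate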). As to conditions: S. cerevisiae aging, superoxide DHE fluorescence; at 10 µM; stronger effect = lower value.
The target of assay [9] is Beta-adrenergic receptor kinase 1 (Homo sapiens) (UniProt P25098). Put plainly: GRK2 binders displacing RNA aptamer, biochemical, validation, human GRK2, bead flow cytometry (AID 488806;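 active = aptamer binding inhibition above 30%, about 3 SD of noise from non-fluorescent compounds; inactive = inhibition at or below 30%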). Conditions: bead-bound GRK2, FAM-aptamer displacement, at 10 µM, stronger effect = higher value.
Sequence of Beta-adrenergic receptor kinase 1 (Homo sapiens) (P25098 whole entry, looked up): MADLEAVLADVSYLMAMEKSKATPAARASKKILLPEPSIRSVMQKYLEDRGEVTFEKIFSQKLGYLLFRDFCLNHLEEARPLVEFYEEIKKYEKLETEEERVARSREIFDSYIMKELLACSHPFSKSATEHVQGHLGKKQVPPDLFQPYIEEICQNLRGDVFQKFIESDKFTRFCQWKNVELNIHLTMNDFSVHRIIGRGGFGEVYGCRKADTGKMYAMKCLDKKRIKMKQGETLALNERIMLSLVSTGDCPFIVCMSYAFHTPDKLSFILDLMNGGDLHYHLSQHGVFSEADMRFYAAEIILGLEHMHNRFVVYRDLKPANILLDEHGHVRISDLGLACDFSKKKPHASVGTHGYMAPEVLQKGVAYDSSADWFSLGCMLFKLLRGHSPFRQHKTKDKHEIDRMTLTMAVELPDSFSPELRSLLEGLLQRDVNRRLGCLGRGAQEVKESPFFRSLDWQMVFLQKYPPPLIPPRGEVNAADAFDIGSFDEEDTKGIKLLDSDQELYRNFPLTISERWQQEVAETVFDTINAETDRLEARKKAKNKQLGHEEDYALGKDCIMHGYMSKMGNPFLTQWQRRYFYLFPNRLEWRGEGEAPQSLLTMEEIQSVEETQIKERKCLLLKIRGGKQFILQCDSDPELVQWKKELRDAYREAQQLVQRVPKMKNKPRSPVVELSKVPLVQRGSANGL
In assay [10] the target is Beta-2 adrenergic receptor (Homo sapiens) (UniProt P07550). Put plainly: beta2AR agonists driving receptor internalization, pilot screen, cell-based, FAP fluorogen, flow cytometry, validation set (AID 504459;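 active = percent response above 42, roughly 3 SD of non-fluorescent test compounds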;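 note: agonist-driven loss of surface beta2AR via internalization measured by FAP dye flow cytometry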). As to conditions: Am2.2-beta2AR cells, FAP surface receptor flow cytometry; at 10 µM; stronger effect = higher value.
Sequence of Beta-2 adrenergic receptor (Homo sapiens) (P07550 whole entry, looked up): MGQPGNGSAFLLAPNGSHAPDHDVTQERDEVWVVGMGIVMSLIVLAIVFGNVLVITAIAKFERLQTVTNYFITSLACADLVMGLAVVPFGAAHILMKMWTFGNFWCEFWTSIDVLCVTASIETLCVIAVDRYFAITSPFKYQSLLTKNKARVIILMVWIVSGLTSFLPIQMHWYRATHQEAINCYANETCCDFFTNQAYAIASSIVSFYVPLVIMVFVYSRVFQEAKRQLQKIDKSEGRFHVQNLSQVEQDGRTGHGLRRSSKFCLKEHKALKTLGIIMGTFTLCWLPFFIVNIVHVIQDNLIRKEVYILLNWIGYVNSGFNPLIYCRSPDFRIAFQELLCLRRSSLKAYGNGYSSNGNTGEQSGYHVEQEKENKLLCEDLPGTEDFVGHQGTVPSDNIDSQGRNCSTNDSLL
Assay [11] deals with AP-2 complex subunit beta (Homo sapiens) (UniProt P63010). Briefly: inhibitors of arrestin peptide binding to AP2, pilot screen, biochemical, validation set, GST-AP2 beads, flow cytometry (AID 504541;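 active = inhibition above 54%, about 3 SD of non-fluorescent compounds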;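 note: AP2 carries R879A mutation and is captured from E. coli lysate; bead-bound FITC arrestin peptide fluorescence measuring arrestin peptide binding to AP2; 0% = DMSO wells and 100% = excess unlabeled arrestin peptide control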). Conditions: FITC arrestin peptide, at 10 µM, stronger effect = higher value, AP2 beta2 appendage fragment, R879A mutant.
Sequence of AP-2 complex subunit beta (Homo sapiens) (P63010 whole entry, looked up, the tested form may be a part, one chain of several): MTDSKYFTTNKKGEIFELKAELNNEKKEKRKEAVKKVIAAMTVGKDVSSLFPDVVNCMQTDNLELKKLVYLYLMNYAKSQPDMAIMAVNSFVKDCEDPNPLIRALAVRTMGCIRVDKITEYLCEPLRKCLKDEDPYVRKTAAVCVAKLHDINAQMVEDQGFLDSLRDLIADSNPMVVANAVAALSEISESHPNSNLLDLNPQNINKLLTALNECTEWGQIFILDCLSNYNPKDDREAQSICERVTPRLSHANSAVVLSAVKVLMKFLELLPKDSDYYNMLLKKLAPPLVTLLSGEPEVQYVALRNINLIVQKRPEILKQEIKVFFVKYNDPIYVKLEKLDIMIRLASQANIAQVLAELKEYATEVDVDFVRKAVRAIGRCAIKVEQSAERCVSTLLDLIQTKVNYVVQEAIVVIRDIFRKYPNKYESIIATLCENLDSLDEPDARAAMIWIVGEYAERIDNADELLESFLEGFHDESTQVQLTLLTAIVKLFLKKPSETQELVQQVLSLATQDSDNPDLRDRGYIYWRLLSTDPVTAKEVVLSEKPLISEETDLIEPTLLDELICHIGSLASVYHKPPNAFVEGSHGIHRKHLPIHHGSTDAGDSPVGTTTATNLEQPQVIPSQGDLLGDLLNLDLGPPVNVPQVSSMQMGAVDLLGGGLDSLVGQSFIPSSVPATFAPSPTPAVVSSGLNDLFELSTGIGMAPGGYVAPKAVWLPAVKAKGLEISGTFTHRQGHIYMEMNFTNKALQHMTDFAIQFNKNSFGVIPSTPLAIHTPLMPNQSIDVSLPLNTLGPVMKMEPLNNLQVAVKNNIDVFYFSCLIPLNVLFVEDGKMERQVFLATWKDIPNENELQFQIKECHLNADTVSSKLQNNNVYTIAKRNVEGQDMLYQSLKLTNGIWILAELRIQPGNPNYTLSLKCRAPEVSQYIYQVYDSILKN
The nature of assay [12]: yeast V-ATPase proton transport modulators, S. cerevisiae, pHLuorin, HTS validation (AID 504600; in the data active = response above about 15%;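 note: plate controls were DMSO for no effect and reference compound for full effect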). As to conditions: S. cerevisiae pHLuorin cytosolic pH, at 10 µM, stronger effect = higher value.
The test system of assay [13] is anti-desmoglein-3 scFv antibody binding to human DSG3. Put plainly: inhibitors of anti-DSG3 scFv binding to DSG3, pilot screen, biochemical, validation compound set, bead-based, flow cytometry (AID 588368;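 active = binding below the plate cutoff, the plate median minus 3 SD, with a reading above zero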;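 note: signal is the median channel fluorescence of bead-bound GFP antibody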). Conditions: Protein G beads, DSG3-Fc, scFv-GFP binding, at 10 µM, stronger effect = lower value.
A short description of assay [14]: inhibitors of fungal efflux pumps CDR1, CDR2, MDR1, pilot screen, validation compound set, multiplex, phenotypic (AID 588506;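 active = efflux inhibition above 0.42, the validation set average plus 4 SD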;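 note: Nile Red retained in cells so higher fluorescence means more efflux inhibition; 0 = negative control wells and 1 = enniatin B 25 µM full block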). Conditions: S. cerevisiae pump-expressing triplex, Nile Red efflux flow cytometry; at 10 µM; stronger effect = higher value; the pumps come from Candida albicans.
For assay [15], the target named is ATP-binding cassette sub-family B member 6 (Homo sapiens) (UniProt Q9NP58). Briefly: ABCB6 transporter inhibitors, pilot screen, K562-ABCB6 cells, flow cytometry, validation set (AID 588550;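 active = inhibition above the screen-wide mean plus 3 SD, about 51%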;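 note: 0% = DMSO wells and 100% = benzethonium chloride 70 µM positive control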). Conditions: K562-ABCB6 porphyrin accumulation, 1 h, at 10 µM, stronger effect = higher value.
Sequence of ATP-binding cassette sub-family B member 6 (Homo sapiens) (Q9NP58 whole entry, looked up): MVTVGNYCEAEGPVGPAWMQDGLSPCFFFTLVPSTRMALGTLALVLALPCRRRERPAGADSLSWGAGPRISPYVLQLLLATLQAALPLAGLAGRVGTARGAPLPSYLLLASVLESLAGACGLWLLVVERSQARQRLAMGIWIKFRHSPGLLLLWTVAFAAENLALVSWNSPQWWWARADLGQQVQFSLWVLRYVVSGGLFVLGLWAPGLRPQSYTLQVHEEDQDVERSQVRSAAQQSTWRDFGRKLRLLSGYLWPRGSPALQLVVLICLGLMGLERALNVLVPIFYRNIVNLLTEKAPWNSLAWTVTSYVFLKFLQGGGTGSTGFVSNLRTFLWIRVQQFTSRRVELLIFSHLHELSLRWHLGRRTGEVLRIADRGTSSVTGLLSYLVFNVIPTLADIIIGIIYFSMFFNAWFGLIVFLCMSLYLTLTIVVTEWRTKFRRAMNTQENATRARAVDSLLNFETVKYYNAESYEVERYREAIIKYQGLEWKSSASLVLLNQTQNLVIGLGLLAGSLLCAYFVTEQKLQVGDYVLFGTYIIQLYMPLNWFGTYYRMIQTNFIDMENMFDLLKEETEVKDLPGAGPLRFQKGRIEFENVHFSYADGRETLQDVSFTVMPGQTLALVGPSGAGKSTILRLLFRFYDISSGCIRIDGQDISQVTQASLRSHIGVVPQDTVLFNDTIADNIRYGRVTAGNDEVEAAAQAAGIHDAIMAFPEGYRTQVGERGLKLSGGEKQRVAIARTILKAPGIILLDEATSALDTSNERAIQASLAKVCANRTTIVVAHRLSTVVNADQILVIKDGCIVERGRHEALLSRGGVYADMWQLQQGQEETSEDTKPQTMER
Assay [16] in a line: promoters of myeloid differentiation in arrested cells, primary screen, cell-based, GFP/MAC1 double positive, flow cytometry, validation set (AID 588685;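 active = differentiation response of at least 50%, scaled between solvent and reference control, from cells with both markers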;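 note: compound exposure lasts four days before antibody staining and flow analysis; 0% = DMSO wells and 100% = 5 µM fulvestrant positive control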). Conditions: ER-HoxA9 marrow cells, stronger effect = higher value, normalized: vehicle 0, fulvestrant 100.

Sequence of Integrin beta-1 (Homo sapiens) + Integrin alpha-4 (Homo sapiens) (P05556 whole entry, looked up): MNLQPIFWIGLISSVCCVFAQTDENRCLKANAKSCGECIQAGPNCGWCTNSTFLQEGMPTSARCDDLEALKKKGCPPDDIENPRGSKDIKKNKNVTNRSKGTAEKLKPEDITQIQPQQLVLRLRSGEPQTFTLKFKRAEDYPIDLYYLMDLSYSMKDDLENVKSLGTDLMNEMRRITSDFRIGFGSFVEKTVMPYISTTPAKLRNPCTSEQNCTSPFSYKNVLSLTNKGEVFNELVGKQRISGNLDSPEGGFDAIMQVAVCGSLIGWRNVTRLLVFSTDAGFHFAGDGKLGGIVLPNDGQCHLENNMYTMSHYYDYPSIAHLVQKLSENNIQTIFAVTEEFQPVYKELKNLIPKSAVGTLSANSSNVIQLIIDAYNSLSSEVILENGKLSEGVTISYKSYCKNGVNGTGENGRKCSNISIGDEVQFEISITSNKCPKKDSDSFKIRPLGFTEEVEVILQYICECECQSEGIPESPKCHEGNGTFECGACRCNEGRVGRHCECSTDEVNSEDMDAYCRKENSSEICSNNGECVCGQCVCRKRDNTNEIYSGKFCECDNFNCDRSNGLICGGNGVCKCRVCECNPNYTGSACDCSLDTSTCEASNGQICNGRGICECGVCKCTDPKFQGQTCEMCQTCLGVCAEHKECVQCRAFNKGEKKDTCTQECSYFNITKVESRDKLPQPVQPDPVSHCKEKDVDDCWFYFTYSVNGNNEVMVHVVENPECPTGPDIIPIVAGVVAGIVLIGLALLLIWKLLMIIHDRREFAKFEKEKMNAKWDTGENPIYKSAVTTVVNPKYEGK
Sequence of Integrin beta-1 (Homo sapiens) + Integrin alpha-4 (Homo sapiens) (P13612 whole entry, looked up): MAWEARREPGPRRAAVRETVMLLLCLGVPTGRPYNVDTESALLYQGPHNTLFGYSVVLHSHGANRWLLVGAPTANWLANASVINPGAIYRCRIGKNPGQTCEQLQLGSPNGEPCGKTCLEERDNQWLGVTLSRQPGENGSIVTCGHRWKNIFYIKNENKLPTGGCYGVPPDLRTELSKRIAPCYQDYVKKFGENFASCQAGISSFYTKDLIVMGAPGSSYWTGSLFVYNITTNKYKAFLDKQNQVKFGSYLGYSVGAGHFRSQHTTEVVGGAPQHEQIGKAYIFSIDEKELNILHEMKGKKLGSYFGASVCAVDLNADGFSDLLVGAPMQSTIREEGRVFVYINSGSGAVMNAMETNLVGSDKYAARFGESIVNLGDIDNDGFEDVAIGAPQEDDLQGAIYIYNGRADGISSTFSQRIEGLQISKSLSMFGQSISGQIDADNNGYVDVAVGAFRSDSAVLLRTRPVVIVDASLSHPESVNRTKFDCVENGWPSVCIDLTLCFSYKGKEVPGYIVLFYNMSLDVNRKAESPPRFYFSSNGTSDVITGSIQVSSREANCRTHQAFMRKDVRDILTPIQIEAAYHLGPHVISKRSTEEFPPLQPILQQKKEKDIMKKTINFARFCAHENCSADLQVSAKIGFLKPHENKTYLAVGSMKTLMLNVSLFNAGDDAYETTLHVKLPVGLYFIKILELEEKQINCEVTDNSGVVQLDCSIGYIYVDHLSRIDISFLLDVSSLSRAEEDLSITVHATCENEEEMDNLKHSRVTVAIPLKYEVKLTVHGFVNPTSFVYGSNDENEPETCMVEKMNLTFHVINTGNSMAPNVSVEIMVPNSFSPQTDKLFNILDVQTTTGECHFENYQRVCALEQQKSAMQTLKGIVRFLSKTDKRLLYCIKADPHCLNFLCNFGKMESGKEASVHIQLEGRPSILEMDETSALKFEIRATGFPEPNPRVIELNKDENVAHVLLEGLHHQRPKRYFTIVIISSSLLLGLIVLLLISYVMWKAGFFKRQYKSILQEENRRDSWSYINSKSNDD

Consider `C[C@]12CC[C@@H]3c4ccc(O)cc4CC[C@H]3[C@@H]1CCC2=O`, for which the percent of DMSO control GFP in assay [1] is 101% (inactive). Also, the values for the GFP response vs DMSO in [2] and in [4] were 100% (inactive) and 125% (inactive), respectively. Besides, in [3], the percent response of DMSO control was 95.4% (inactive). Moreover, the GFP response, % of DMSO in [5] was 94.8% (inactive). In addition, the double positive events in assay [6] was 60.6%. For the same compound, the vesicle binding response in [6] was 34.4% (inactive). Further, the inhibition (in general, the relative decrease from the control value, in per cent) in [7] was -13.9% (inactive); in assay [11], 9.61% (inactive); in assay [15], 8% (inactive). Moreover, the superoxide response (% of plate) in assay [8] was 98.7% (inactive). In addition, the aptamer binding inhibition in assay [9] is 2% (inactive). The values for the response in [10] and in assay [12] were -0.01% (inactive) and -0.09% (inactive), respectively. Also, the binding (% of control) in assay [13] was 98.9% (inactive). Moreover, the efflux inhibition (fraction of control) in assay [14] was -0.32 (inactive). Further, the differentiation response in assay [16] is 0.24% (inactive).
Consider `Cc1ccc2nc(N=C(N)N)nc(C)c2c1`, for which the percent of DMSO control GFP in [1] was 111% (inactive). For the same compound, the GFP response vs DMSO was 107% (inactive) in [2] and 114% (inactive) in [4]. In addition, in [3], the percent response of DMSO control was 110% (inactive). The GFP response, % of DMSO in [5] was 118% (inactive). This compound also registered a double positive events in assay [6] of 58.7%. Also, the vesicle binding response in [6] is 124% (inactive). Moreover, the inhibition in [7] was -13.2% (inactive); in [11], 0.05% (inactive); in assay [15], 5% (inactive). In addition, the superoxide response (% of plate) in assay [8] is 91.5% (inactive). The aptamer binding inhibition in [9] is -1% (inactive). Further, the response is -5.11% (inactive) in assay [10] and 5.97% (inactive) in [12]. Further, the binding (% of control) in assay [13] is 109% (inactive). Further, the efflux inhibition (fraction of control) in assay [14] is -0.02 (inactive). In addition, the differentiation response in assay [16] is -8.96% (inactive).
As for `CC(C)C12CN3CC(C(C)C)(CN(C1)C3c1ccccc1O)C2=O` (stereo not drawn), in assay [1], the percent of DMSO control GFP was 94.4% (inactive). Besides, the GFP response vs DMSO in assay [2] was 120% (inactive); in [4], 75.9% (inactive). The percent response of DMSO control in [3] was 104% (inactive). Also, the GFP response, % of DMSO in assay [5] was 87% (inactive). In assay [6], the double positive events turned out to be 66.6%. For the same compound, the vesicle binding response in assay [6] was 192% (inactive). The results for the inhibition in assay [7], in [11] and in [15] were 10.3% (inactive), -9.47% (inactive) and 5% (inactive), respectively. For the same compound, the superoxide response (% of plate) in assay [8] was 94.7% (inactive). Further, the aptamer binding inhibition in [9] was 6% (inactive). Further, the results for the response in [10] and in assay [12] were -10.3% (inactive) and -6% (inactive), respectively. The binding (% of control) in assay [13] is 99% (inactive). In assay [14], the efflux inhibition (fraction of control) was 0.12 (inactive). Moreover, in assay [16], the differentiation response is -6.55% (inactive).
For `COc1cccc(OCC(O)CO)c1` (stereo not drawn), the percent of DMSO control GFP in assay [1] is 97.6% (inactive). Also, the GFP response vs DMSO in assay [2] was 91.9% (inactive); in assay [4] it was 78.6% (inactive). Also, the percent response of DMSO control in assay [3] is 107% (inactive). Moreover, in assay [5], the GFP response, % of DMSO is 91.6% (inactive). Also, the double positive events in assay [6] was 58.2%. Further, in assay [6], the vesicle binding response is 160% (inactive). The inhibition was 0.94% (inactive) in assay [7], 11.4% (inactive) in assay [11] and 1% (inactive) in [15]. The superoxide response (% of plate) in assay [8] was 94.9% (inactive). Also, the aptamer binding inhibition in assay [9] is 4% (inactive). Moreover, the response in [10] is 3.25% (inactive); in assay [12], -1.06% (inactive). For the same compound, the binding (% of control) in [13] is 99.9% (inactive). In assay [14], the efflux inhibition (fraction of control) is -0.1 (inactive). Further, the differentiation response in assay [16] is -4% (inactive).
